Drawing on PubChem BioAssay AID817 (Emory University Molecular Libraries Screening Center, 2007), this text covers z-score for 50 compounds.

Molecules are shown by their SMILES. The whole screen tested about 140,000 compounds, of which about 300 (0.21%) were called active. The sample holds actives, similar compounds and a random draw of the others, so the mix is not that of the screen.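 Rule for the calls: active = z-score above 3 at both the 24 hr and the 30 hr optical density reads; inactive = the rest, inconclusive results apart.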

A short description of the test: restorers of sdo1-deficient yeast growth – S. cerevisiae, bone marrow failure model, primary screen (AID 817).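 Note: z-score against mean and SD of all compound wells on the same plate.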 The following applies: S. cerevisiae sdo1-depleted JHY4D growth rescue, at 10 µM, stronger effect = higher value, pdr5 snq2 efflux-pump mutant strain.
[1] abbreviates: OD600, measured here: growth rescue at 24 h.

Regarding `Cc1cc(-c2csc(N)n2)c(C)n1-c1ccccc1`, the z-score is, setting by setting: (OD600 30 h) 0.37 (inactive); under setting [1], 0.28.
For `CCN(C(=O)COc1cccnc1[N+](=O)[O-])C1CCS(=O)(=O)C1` (stereo not given), in that order: 0.14 (inactive) and 0.45.
For `O=S(=O)(NCC1CCCO1)c1cnc(Cl)c(Cl)c1` (stereo not given) the same measures were 1.1 (inactive) and 0.93.
With `CCOc1cc(NC(=S)NCCCOC)c(OCC)cc1NC(=O)c1ccco1`, the z-score by setting is: (OD600 30 h) 0.22 (inactive); under setting [1], -0.09.
In the case of `COc1ccc(OC(C)C(=O)NCCc2nc3ccccc3[nH]2)cc1` (stereo not given), the z-score runs as follows: (OD600 30 h) 0.82 (inactive); under setting [1], -0.04.
For `COc1cccc(-c2nnc(NC(=O)c3ccc(S(=O)(=O)N(CC(C)C)CC(C)C)cc3)o2)c1` the same measures were 5.73 (active) and 8.93.
As to `Cc1ccccc1NC(=S)N(CCCN1CCOCC1)Cc1cccs1`, the z-score reads like this: (OD600 30 h) 0.26 (inactive); under setting [1], 0.42.
For `CCOc1ccc(NC(=S)N2CCC(N(C)CC3CCCO3)CC2)cc1` (stereo not given) the same measures were 0.68 (inactive) and 1.31.
For `O=c1[nH]c2ccccc2s1`, the z-score (OD600 30 h) is 0.98 (inactive) and the z-score under setting [1] amounted to 1.68.
For `CCOc1ccccc1C1CC(c2cccc(NS(C)(=O)=O)c2)=NN1C(=O)c1ccccc1` (stereo not given) the same measures were -0.43 (inactive) and -0.52.
For `Cc1ccn(-c2cccc(-n3ccc(C)n3)n2)n1` the same measures were -0.06 (inactive) and -0.3.
In the case of `CC[C@H]1OC(=O)[C@H](C)[C@@H](O[C@H]2C[C@@](C)(OC)[C@@H](O)[C@H](C)O2)[C@H](C)[C@@H](O[C@@H]2O[C@H](C)C[C@H](N(C)C)[C@H]2O)[C@](C)(O)C[C@@H](C)[C@@H]2N[C@@H](COCCOC)O[C@H]([C@H]2C)[C@]1(C)O`, the z-score reads like this: (OD600 30 h) 2.24 (inactive); under setting [1], 2.51.
For the compound `Cc1cccc(C(=O)OCC(=O)Nc2sc3c(c2C#N)CCC3)c1`, the z-score is, setting by setting: (OD600 30 h) 1.54 (inactive); under setting [1], 1.79.
For `NS(=O)(=O)c1cc(C(=O)NCCOc2ccccc2)c(Cl)cc1Cl`, in that order: -0.22 (inactive) and -0.02.
For `FC(F)(F)c1cccc(N/N=C/c2ccccc2)c1`, the z-score runs as follows: (OD600 30 h) -1.78 (inactive); under setting [1], -1.53.
`COCCCNC(=O)CNC(=S)N(Cc1cc(OC)c(OC)c(OC)c1)C1CCCC1`: the z-score was 1.27 (inactive) (OD600 30 h) and 0.62 under setting [1].
For `COc1ccc(/C=C/C(=O)OCC(=O)NCc2cccs2)cc1OC`, in that order: 1.04 (inactive) and 0.67.
For `CCCCC(NS(=O)(=O)c1ccc(C)cc1)C(=O)Oc1ccc2c3c(c(=O)oc2c1)CCC3` (stereo not given), the z-score runs as follows: (OD600 30 h) 3.73 (inactive); under setting [1], 0.78.
As to `C[C@@H]1NC(=O)c2cc([N+](=O)[O-])cc(F)c2NCCC[C@@H](C(N)=O)NC(=O)[C@H](CC(N)=O)NC1=O`, the z-score (OD600 30 h) is 0.86 (inactive) and the z-score under setting [1] was 0.49.
For `COC(=O)c1sccc1NC(=O)COc1ccc(Cl)cc1`, in that order: -0.81 (inactive) and 0.03.
In the case of `c1ccc(C2CNCc3c2ccc2ccccc32)cc1` (stereo not given), the z-score runs as follows: (OD600 30 h) -0.88 (inactive); under setting [1], -1.37.
As for `C=CCOc1c(Br)cc(/C=N\n2nnnc2N)cc1OC`, the z-score reads like this: (OD600 30 h) 0.16 (inactive); under setting [1], 0.27.
For `O=C(Nn1c(-c2ccc(Cl)cc2)nc2ccccc2c1=O)c1cccnc1Cl` the same measures were 0.6 (inactive) and 0.56.
In the case of `O=C(N/N=C\c1ccc(Br)cc1)c1ccc(Cn2cccn2)o1`, the z-score was 0.87 (inactive) (OD600 30 h) and -0.05 under setting [1].
For `Cc1ccc(S(=O)(=O)C2C(=O)NC3(C)CC2c2ccccc2O3)cc1` (stereo not given) the same measures were 0.78 (inactive) and 0.14.
For `CC(Oc1ccccc1F)C(=O)NN` (stereo not given) the same measures were -0.12 (inactive) and -0.98.
For `COc1cccc(NC(=O)C(Sc2nc3ccccc3c(=O)n2CC(C)C)c2ccccc2)c1` (stereo not given), in that order: -1.02 (inactive) and -0.31.
Consider `Cc1nc2scc(-c3cccs3)c2c(=O)n1N`, for which the z-score is 0.14 (inactive) (OD600 30 h) and -0.79 under setting [1].
For `COC(=O)c1ccc(NC(=O)CSc2nncc3ccc(OC)c(OC)c23)cc1` the same measures were -1.41 (inactive) and -0.89.
For `O=C(Cc1cccc2ccccc12)NCCC1=CCCCC1`, in that order: -0.77 (inactive) and -0.75.
As for `O=C(NCc1cccs1)C(=O)NCC1OCCCN1S(=O)(=O)c1ccc(F)cc1` (stereo not given), the z-score is -0.71 (inactive) (OD600 30 h) and -1.35 under setting [1].
For `CCCn1c(C)cc(/C=C(\C#N)C(=O)OCC(=O)Nc2cc(OC)c(OC)c(OC)c2)c1C`, in that order: -0.22 (inactive) and -0.65.
In the case of `COCCn1c(=NC(=O)c2ccccc2[N+](=O)[O-])sc2cc(S(C)(=O)=O)ccc21`, the z-score is -0.84 (inactive) (OD600 30 h) and -0.91 under setting [1].
For `COc1cc(/C=C/C(=O)OCC(=O)Nc2cccc(Oc3ccccc3)c2)ccc1O`, in that order: -0.4 (inactive) and 0.4.
Turning to `Cc1ccc(S(=O)(=O)N2CCC(C(=O)N[C@@H](C)C(=O)NCc3ccco3)CC2)cc1`, the z-score is, setting by setting: (OD600 30 h) 1.22 (inactive); under setting [1], 0.16.
For `Cc1sc2ncnc(Sc3nc4ccccc4s3)c2c1C`, in that order: 0.02 (inactive) and -0.34.
As for `COc1ccc(CC(=O)Nc2cc(S(=O)(=O)N3CCCCC3)ccc2N2CCN(C)CC2)cc1`, the z-score is 0.01 (inactive) (OD600 30 h) and -0.4 under setting [1].
For `O=C(/C=C/c1ccc(F)cc1)Nc1cccc(S(=O)(=O)Nc2cccc(C(F)(F)F)c2)c1` the same measures were -0.39 (inactive) and -0.2.
For `Cc1ccc2[nH]c(C(=O)O)c(NC(=O)c3ccccc3[N+](=O)[O-])c2c1`, in that order: 1.28 (inactive) and 1.83.
As for `O=C(NNC1=NCCC1)c1cccc(S(=O)(=O)N2CCCCC2)c1`, the z-score (OD600 30 h) was 1.39 (inactive) and the z-score under setting [1] was 1.17.
Regarding `O=C(N/N=C/c1ccc2c(c1)OCO2)c1ccc(Cn2cc([N+](=O)[O-])cn2)o1`, the z-score by setting is: (OD600 30 h) 0.69 (inactive); under setting [1], -0.21.
For `CN(C)C(=O)c1ccc2c(c1)C1C3CCC(C3)C1C(c1ccccc1)N2` (stereo not given) the same measures were -0.71 (inactive) and -0.66.
For `COCCn1c(=O)[nH]c(=O)c2cc(C(=O)c3cc(OC)ccc3O)cnc21`, in that order: 0.16 (inactive) and 0.23.
Regarding `Cc1cccc(N=C2NN=C(c3c[nH]c4ccccc34)CS2)c1`, the z-score by setting is: (OD600 30 h) -1 (inactive); under setting [1], -0.78.
For `CC(=O)Nc1ccc(SCC(=O)Nc2ccccc2Oc2ccccc2)cc1` the same measures were -0.06 (inactive) and -0.09.
As for `Cc1[nH]c2ccccc2c1C(=O)COC(=O)C(C)C`, the z-score was 0.17 (inactive) (OD600 30 h) and -0.5 under setting [1].
Turning to `CSCC[C@H](NC(=O)OC(C)(C)C)C(=O)N/N=C/c1cc2ccc(C)cc2nc1Cl`, the z-score by setting is: (OD600 30 h) -1.17 (inactive); under setting [1], -0.96.
For `O=C(COC(=O)c1cc(=O)[nH]c2ccccc12)Nc1nc(-c2cccc(Br)c2)cs1` the same measures were -0.47 (inactive) and -0.07.
For `N#Cc1ccccc1NC(=O)COc1c(Br)cc(Br)c2cccnc12` the same measures were 0.47 (inactive) and 2.32.
`CC(C)NC(=S)N1CCN(S(C)(=O)=O)CC1`: the z-score by setting is: (OD600 30 h) 0.56 (inactive); under setting [1], 0.03.
